The values that follow come from PubChem BioAssay (EPA / NIEHS).

A short description of test [1]: ATG_EGR_CIS: Attagene CIS-FACTORIAL HepG2 Assay for human Early Growth Response 1 (EGR1) (AID 2282938). The following applies: HepG2 Attagene CIS-FACTORIAL EGR reporter mRNA; actives raise or lower the signal. The essentials:
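Activity is taken as induction or loss of reporter mRNA versus DMSO, fitted bidirectionally. Transcripts from cis-regulated reporter units in transiently transfected HepG2 were measured after 24 h by RT-PCR with capillary electrophoresis.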

Test [2] is described as follows: ATG_M_19_CIS: Attagene CIS-FACTORIAL HepG2 Assay for M19 Transcription Factor (Internal Marker) (AID 2282939). The settings on record: HepG2 Attagene CIS-FACTORIAL M19 internal marker reporter; actives raise or lower the signal. The essentials: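 Signals come from fluorescence of labelled reporter-specific PCR fragments resolved by capillary electrophoresis, following 24 h treatment of HepG2 cells transfected with cis-promoter reporter units; activity was fitted in both directions relative to DMSO.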

The nature of test [3]: ATG_ERE_CIS: Attagene CIS-FACTORIAL HepG2 Assay for Estrogen Response Element (ERE) (AID 2282940). The settings on record: HepG2 ERE cis-reporter, Attagene RNA transcript; actives raise or lower the signal. The essentials:
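Fluorescence of capillary-separated, FAM-labelled reporter cDNA fragments indicates reporter mRNA levels in HepG2 cells exposed to chemicals for 24 h. Transient transfection with cis-regulated units; data fitted in both directions against DMSO.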

The nature of test [4]: ATG_Ets_CIS: Attagene CIS-FACTORIAL HepG2 Assay for human Erythroblast Transformation Specific (ETS) (AID 2282941). The following applies: HepG2 ETS cis-reporter transcription, actives raise or lower the signal. The essentials: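 HepG2 cells transiently transfected with cis-promoter reporter transcription units were dosed for 24 h; reporter mRNA was measured by RT-PCR, 6-FAM primer extension, HpaI digestion and capillary electrophoresis, with bidirectional fitting against DMSO baseline.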

A short description of test [5]: ATG_FoxO_CIS: Attagene CIS-FACTORIAL HepG2 Assay for human Forkhead box O (FoxO) (AID 2282943). The following applies: HepG2 Attagene cis-reporter, FoxO element, mRNA; actives raise or lower the signal. The essentials: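 Values reflect reporter mRNA induction or loss in HepG2 cells 24 h post-dosing, fitted bidirectionally with DMSO as negative control and baseline. Detection used RT-PCR and fluorescence capillary electrophoresis.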

Test [6] can be described thus: ATG_GATA_CIS: Attagene CIS-FACTORIAL HepG2 Assay for human GATA Binding Protein (AID 2282944). The settings on record: HepG2 GATA cis-element reporter, Attagene multiplex mRNA; actives raise or lower the signal. The essentials: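 After transfecting HepG2 cells with multiple cis-regulated reporter units, chemicals are dosed for 24 h; isolated RNA undergoes RT-PCR and fluorescent labeling before capillary electrophoresis, with activity expressed against DMSO.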

A short description of test [7]: ATG_GLI_CIS: Attagene CIS-FACTORIAL HepG2 Assay for human Zinc Finger Protein GLI1 (AID 2282945). The settings on record: HepG2, Attagene cis-factorial reporter mRNA, GLI element; actives raise or lower the signal. The essentials: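 HepG2 cells transiently transfected with cis-promoter multiplexed reporter units report endogenous transcription factor activity. After 24 h chemical exposure, reporter mRNA was quantified by RT-PCR, 6-FAM labelling, HpaI digestion and capillary electrophoresis, with bidirectional fitting against DMSO.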

Test [8] addresses Bile acid receptor (Homo sapiens) (UniProt Q96RI1). As to the kind of experiment: ATG_IR1_CIS: Attagene CIS-FACTORIAL HepG2 Assay for human Nuclear Receptor Subfamily 1 Group H Member 4 (NR1H4), IR1 submotif (AID 2282946). The following applies: IR1 reporter transcription, actives raise or lower the signal. The essentials: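 Transient MRTU transfection, HepG2; 24 h dosing; RNA → RT-PCR → 6-FAM primer extension → HpaI digest → capillary electrophoresis fluorescence. Gain/loss of signal fitted relative to DMSO.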

The nature of test [9]: ATG_GRE_CIS: Attagene CIS-FACTORIAL HepG2 Assay for human Glucocorticoid Response Elements (GRE) (AID 2282947). The following applies: HepG2 GRE cis-reporter, Attagene multiplex mRNA; actives raise or lower the signal. The essentials: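 Following 24 h chemical exposure of transiently transfected HepG2 cells, total RNA was reverse-transcribed and reporter cDNA amplified, fluorescently labelled and sized by capillary electrophoresis. Signal gain or loss was fitted relative to DMSO vehicle.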

A short description of test [10]: ATG_ISRE_CIS: Attagene CIS-FACTORIAL HepG2 Assay for human Interferon Regulatory Factor 1 (IRF1) binding to an Interferon-Stimulated Response Element (ISRE) (AID 2282948). The following applies: HepG2 ISRE cis-reporter (Attagene), mRNA transcription readout; actives raise or lower the signal. The essentials: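 HepG2 cells transiently transfected with multiplexed cis-promoter reporter units; after 24 h compound exposure, reporter mRNA quantified by RT-PCR, FAM labelling, HpaI digestion and capillary electrophoresis. Bidirectional fit versus DMSO baseline.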

Test [11] is described as follows: ATG_M_32_CIS: Attagene CIS-FACTORIAL HepG2 Assay for M32 Transcription Factor (Internal Marker) (AID 2282949).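 Further: background control marker of the multiplexed CIS panel rather than a real target.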 The settings on record: HepG2 Attagene cis-factorial M32 reporter, mRNA; actives raise or lower the signal. The essentials: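 Fluorescent capillary electrophoresis peaks of HpaI-digested, FAM-labelled RT-PCR reporter products give the signal. Source: transiently transfected human liver HepG2 cells, 24 h after chemical dosing; bidirectional fitting against DMSO.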

Test [12] can be described thus: ATG_M_06_CIS: Attagene CIS-FACTORIAL HepG2 Assay for M06 Transcription Factor (Internal Marker) (AID 2282950). The settings on record: HepG2 Attagene CIS-FACTORIAL M06 internal marker reporter; actives raise or lower the signal. The essentials:
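HepG2 liver cells, 24 h exposure. Reporter transcripts from transfected cis-element constructs quantified by RT-PCR/capillary electrophoresis fluorescence. Bidirectional curve fit against DMSO.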

Test [13] deals with Hypoxia-inducible factor 1-alpha (Homo sapiens) (UniProt Q16665). Put plainly: ATG_HIF1a_CIS: Attagene CIS-FACTORIAL HepG2 Assay for human Hypoxia Inducible Factor 1 (HIF1A) (AID 2282951). The following applies: HepG2 Attagene cis-factorial HIF1a reporter transcription; actives raise or lower the signal. The essentials:
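Fluorescence intensity of capillary-separated, 6-FAM-labelled reporter amplicons gives mRNA induction in HepG2 cells carrying transfected cis-promoter reporter units; cells exposed 24 h, responses fitted up or down from DMSO.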

The target in test [14] is Hepatocyte nuclear factor 6 (Homo sapiens) (UniProt Q9UBC0). Put plainly: ATG_HNF6_CIS: Attagene CIS-FACTORIAL HepG2 Assay for human Hepatocyte Nuclear Factor 6 (HNF6) (AID 2282952). The settings on record: HepG2 Attagene cis-factorial HNF6 reporter transcription; actives raise or lower the signal. The essentials:
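HepG2 cells transiently transfected with cis-element-driven multiple reporter transcription units, dosed 24 h; reporter mRNA quantified by RT-PCR, FAM primer extension, HpaI digestion and capillary electrophoresis; bidirectional fit versus DMSO baseline.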

Test [15] concerns the target Heat shock factor protein 1 (Homo sapiens) (UniProt Q00613). As to the kind of experiment: ATG_HSE_CIS: Attagene CIS-FACTORIAL HepG2 Assay for human Heat Shock Transcription Factor 1 (HSE) (AID 2282953). The settings on record: HepG2 HSE cis-reporter, Attagene RNA transcription; actives raise or lower the signal. The essentials: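 Endogenous transcription factor activity captured via cis-promoter reporter units transfected into HepG2; treatment lasted 24 h. Fluorescence intensity of reporter fragments analysed with bidirectional curve fitting, DMSO baseline.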

Test [16] in a line: ATG_MRE_CIS: Attagene CIS-FACTORIAL HepG2 Assay for human Metal Responsive Element (MRE) (AID 2282954). The settings on record: HepG2 MRE cis-reporter transcription, Attagene multiplex; actives raise or lower the signal. The essentials:
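Step one: transfect HepG2 with cis-regulated reporter units. Step two: dose 24 h. Step three: isolate RNA, RT-PCR, 6-FAM label, HpaI digest, capillary electrophoresis. Fit bidirectionally to DMSO.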

A short description of test [17]: ATG_PBREM_CIS: Attagene CIS-FACTORIAL HepG2 Assay for human Phenobarbital-responsive Enhancer Module (PBREM) (AID 2282955). The following applies: HepG2 PBREM cis-reporter, Attagene multiplexed transcription; actives raise or lower the signal. The essentials:
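Cells were transfected with cis-element reporter units and treated for 24 h, after which RNA was extracted and reporter transcripts measured by RT-PCR and capillary electrophoresis.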

Test [18] concerns the target Paired box protein Pax-6 (Homo sapiens) (UniProt P26367). Put plainly: ATG_Pax6_CIS: Attagene CIS-FACTORIAL HepG2 Assay for human Paired Box 6 (PAX6) (AID 2282956). The settings on record: HepG2 CIS-FACTORIAL PAX6 reporter transcription, RNA readout; actives raise or lower the signal. The essentials:
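HepG2 cells transiently transfected with multiplexed cis-promoter reporter units (endogenous TF activity) were dosed for 24 h. Reporter mRNA was quantified by RT-PCR, 6-FAM labeling, HpaI digestion and capillary electrophoresis; bidirectional fitting versus DMSO baseline.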

Test [19] addresses Hepatocyte nuclear factor 3-beta (Homo sapiens) (UniProt Q9Y261). As to the kind of experiment: ATG_FoxA2_CIS: Attagene CIS-FACTORIAL HepG2 Assay for human Forkhead box A2 (FOXA2) (AID 2282942). The following applies: HepG2 cis-reporter transcription factor activity, 24 h; actives raise or lower the signal. The essentials:
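Reporter transcript induction is measured by fluorescence after capillary electrophoresis of RT-PCR products from HepG2 cells exposed 24 h. Cis-regulated reporter units report endogenous factor activity; curves fitted both directions against DMSO.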

Activity calls are given as the source filed them. How the source made its calls: active means hit-call score of the fitted dose curve at least 0.9, where 1 is the maximum; inactive means score below 0.9.

Paired box protein Pax-6 (Homo sapiens), sequence (P26367 whole entry, looked up): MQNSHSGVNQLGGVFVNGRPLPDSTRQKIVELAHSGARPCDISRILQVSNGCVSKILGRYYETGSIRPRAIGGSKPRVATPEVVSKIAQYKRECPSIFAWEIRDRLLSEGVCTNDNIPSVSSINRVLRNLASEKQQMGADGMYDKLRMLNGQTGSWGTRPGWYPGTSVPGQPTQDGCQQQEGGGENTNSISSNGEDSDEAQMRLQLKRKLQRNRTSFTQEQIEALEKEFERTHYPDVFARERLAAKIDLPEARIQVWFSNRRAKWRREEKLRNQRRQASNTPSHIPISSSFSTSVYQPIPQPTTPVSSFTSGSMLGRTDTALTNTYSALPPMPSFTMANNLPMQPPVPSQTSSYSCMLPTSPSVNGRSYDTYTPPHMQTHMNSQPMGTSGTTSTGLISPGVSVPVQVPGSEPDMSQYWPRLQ
Heat shock factor protein 1 (Homo sapiens), sequence (Q00613 whole entry, looked up, the tested form may be a part): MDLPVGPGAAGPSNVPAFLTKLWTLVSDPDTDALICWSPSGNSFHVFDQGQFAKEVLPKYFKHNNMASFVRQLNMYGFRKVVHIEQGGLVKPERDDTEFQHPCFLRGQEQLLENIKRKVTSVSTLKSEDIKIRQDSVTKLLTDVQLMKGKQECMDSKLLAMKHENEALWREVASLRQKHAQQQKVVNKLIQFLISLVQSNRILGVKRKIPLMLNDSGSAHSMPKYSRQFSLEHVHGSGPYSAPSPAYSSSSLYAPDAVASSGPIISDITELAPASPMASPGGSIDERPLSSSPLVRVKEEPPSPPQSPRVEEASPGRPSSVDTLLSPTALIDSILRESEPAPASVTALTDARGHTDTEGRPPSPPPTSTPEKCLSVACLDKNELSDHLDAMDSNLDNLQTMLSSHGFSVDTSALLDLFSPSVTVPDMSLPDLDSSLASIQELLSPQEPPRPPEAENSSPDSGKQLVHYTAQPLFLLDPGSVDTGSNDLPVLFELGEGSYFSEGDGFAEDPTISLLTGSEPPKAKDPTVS
Hypoxia-inducible factor 1-alpha (Homo sapiens), sequence (Q16665 whole entry, looked up): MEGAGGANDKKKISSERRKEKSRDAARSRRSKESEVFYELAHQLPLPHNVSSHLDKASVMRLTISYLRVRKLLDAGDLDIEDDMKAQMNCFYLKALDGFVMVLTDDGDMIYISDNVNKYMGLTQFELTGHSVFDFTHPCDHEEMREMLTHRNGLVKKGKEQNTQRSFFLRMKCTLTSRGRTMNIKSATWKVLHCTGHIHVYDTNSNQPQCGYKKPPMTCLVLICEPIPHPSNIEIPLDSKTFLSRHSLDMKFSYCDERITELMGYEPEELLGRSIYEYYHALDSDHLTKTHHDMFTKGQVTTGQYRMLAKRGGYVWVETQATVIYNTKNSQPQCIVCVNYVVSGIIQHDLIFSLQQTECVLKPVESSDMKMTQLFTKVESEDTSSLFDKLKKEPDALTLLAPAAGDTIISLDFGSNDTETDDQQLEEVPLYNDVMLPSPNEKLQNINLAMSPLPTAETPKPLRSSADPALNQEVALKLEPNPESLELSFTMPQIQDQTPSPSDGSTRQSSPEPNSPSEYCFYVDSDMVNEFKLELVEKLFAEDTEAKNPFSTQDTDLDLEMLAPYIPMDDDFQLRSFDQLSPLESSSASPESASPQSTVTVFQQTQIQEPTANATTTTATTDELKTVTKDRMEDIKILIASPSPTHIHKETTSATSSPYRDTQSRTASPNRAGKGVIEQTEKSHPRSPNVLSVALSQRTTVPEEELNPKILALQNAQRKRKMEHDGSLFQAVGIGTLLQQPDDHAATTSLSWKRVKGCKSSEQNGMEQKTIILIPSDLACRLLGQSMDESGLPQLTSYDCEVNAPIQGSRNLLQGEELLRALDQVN
Hepatocyte nuclear factor 3-beta (Homo sapiens), sequence (Q9Y261 whole entry, looked up): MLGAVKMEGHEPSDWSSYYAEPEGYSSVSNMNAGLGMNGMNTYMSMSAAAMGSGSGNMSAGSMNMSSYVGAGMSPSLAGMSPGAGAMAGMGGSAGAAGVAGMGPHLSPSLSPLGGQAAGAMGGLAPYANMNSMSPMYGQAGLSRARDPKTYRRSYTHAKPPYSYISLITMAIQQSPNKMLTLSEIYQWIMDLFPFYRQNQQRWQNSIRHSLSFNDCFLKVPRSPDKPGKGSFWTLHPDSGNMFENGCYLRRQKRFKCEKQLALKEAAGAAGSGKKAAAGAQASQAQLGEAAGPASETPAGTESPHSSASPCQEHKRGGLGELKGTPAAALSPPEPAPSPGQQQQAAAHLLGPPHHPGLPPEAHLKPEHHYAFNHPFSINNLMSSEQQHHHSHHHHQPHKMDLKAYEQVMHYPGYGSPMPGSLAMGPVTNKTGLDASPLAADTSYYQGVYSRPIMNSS
Bile acid receptor (Homo sapiens), sequence (Q96RI1 whole entry, looked up): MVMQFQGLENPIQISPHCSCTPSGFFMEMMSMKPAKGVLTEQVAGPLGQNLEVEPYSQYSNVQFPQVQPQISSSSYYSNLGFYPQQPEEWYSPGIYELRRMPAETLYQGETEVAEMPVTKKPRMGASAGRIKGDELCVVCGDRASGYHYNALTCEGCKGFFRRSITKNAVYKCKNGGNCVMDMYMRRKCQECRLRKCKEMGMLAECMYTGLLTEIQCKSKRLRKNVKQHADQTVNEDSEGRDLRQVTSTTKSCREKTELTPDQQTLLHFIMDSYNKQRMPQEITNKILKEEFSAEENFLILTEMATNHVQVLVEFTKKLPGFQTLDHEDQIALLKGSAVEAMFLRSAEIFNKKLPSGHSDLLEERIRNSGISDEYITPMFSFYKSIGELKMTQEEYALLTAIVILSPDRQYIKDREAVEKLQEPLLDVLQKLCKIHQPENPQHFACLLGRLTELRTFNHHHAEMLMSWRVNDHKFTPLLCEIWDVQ
Hepatocyte nuclear factor 6 (Homo sapiens), sequence (Q9UBC0 whole entry, looked up): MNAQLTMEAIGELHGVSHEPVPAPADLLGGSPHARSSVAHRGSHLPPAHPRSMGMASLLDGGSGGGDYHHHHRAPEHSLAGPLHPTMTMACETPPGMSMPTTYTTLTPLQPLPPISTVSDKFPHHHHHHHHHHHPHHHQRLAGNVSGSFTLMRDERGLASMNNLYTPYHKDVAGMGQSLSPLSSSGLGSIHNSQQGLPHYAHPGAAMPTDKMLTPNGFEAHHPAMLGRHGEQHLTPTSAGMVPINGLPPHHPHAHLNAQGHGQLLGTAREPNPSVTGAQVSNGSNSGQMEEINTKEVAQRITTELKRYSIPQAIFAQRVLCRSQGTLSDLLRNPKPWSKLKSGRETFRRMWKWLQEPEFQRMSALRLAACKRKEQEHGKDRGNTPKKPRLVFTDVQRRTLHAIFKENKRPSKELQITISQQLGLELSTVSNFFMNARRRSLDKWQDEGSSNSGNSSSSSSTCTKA

For the compound `COC(F)(C(F)(F)C(F)(F)F)C(F)(C(F)(F)F)C(F)(F)F` (stereo not given), the compound was called inactive in test [1], in [2], in test [3], in [4], in test [5] and in [6]. In addition, the outcome in test [7], in test [8], in [9], in [10], in test [11] and in test [12] was inactive. Moreover, the result in test [13], in test [14], in [15], in test [16], in test [17] and in test [18] was inactive.

`CCOC(=O)Cc1ccccc1`: the call in test [1], in [2], in test [3], in [4], in [19] and in test [6] was inactive. For the same compound, the result in test [7], in [8], in [9], in [11], in [12] and in test [13] was inactive. Further, the call in test [14], in [15], in [16], in [17] and in test [18] was inactive.

On to `CC1(C)COP(Oc2ccccc2)OC1`, for which the compound was classed as inactive in test [1], in test [2], in [4], in test [6], in [7] and in test [8]. Besides, the result in [9], in test [11], in [12], in test [13], in [14] and in [15] was inactive. The outcome in [16], in test [17] and in test [18] was inactive.

As for `[Cl][Sn]([c]1ccccc1)([c]1ccccc1)[c]1ccccc1`, the AC50 in test [1] was 257 nM (active); in test [3] it was 14 nM (active); in test [5], 308 nM (active); in test [6], 1200 nM (active); in [7], 221 nM (active); in test [13] it was 252 nM (active). Also, the AC50 in [14] is 1620 nM (active); in test [15], 243 nM (active); in test [16], 230 nM (active); in test [18], 248 nM (active). In addition, the call in test [2], in [4], in test [8], in test [9], in test [10] and in test [12] was inactive. In addition, in test [17], the outcome was inactive.

As to `COc1ccccc1N`, the call in test [1], in [2], in [4], in test [19], in test [5] and in test [7] was inactive. The compound was classed as inactive in [10], in test [11], in test [13], in test [14], in [16] and in [18].

`O=C(Cl)OCCOCCOC(=O)Cl`: the call in test [1], in test [2], in test [3], in test [4], in [19] and in test [6] was inactive. Further, the compound was classed as inactive in test [7], in test [9], in test [10], in test [11], in test [13] and in test [14]. Moreover, the result in test [16], in test [17] and in [18] was inactive.

Consider `CN(C)c1ccc(N=O)cc1`, for which the AC50 in [1] is 13500 nM (active); in test [8] it was 9690 nM (active); in [9] it was 23600 nM (active); in test [15], 25400 nM (active). The result in [2], in test [3], in [4], in test [19], in test [6] and in test [7] was inactive. For the same compound, the compound was called inactive in test [11], in test [12], in [13], in test [14], in test [16] and in test [17]. For the same compound, in test [18], the result was inactive.

`Brc1ccc(Oc2c(Br)cc(Br)cc2Br)c(Br)c1`: the call in test [1], in [2], in test [3], in [19], in test [5] and in test [6] was inactive. Moreover, the compound was classed as inactive in [7], in test [8], in test [9], in test [10], in test [12] and in test [13]. The result in [14], in [15], in test [16], in test [17] and in test [18] was inactive.

For the compound `O=C=Nc1ccc(Cl)cc1`, the call in test [1], in [2], in test [3], in test [4], in [19] and in test [6] was inactive. Besides, the compound was classed as inactive in test [7], in test [10], in test [11], in test [12], in test [13] and in test [14]. Also, the result in [15], in [16], in [17] and in test [18] was inactive. In [5], the AC50 is 162000 nM (active).
